Assay results: PubChem BioAssay (NCATS)
Records with an inconclusive call do not appear. Calls of active or inactive are those of the source. Unless noted, calls follow the shape of the dose curve; as a rule, active = well fitted curve in the direction sought with a large enough effect; inconclusive = small, poorly fitted or top-dose-only effect, or another doubt; inactive = no such curve, though single readings can be large; an effect the other way counts as inactive or inconclusive.

Tests used:
[1] = qHTS assay for small molecule activators of the p53 signaling pathway (AID 651743; active = well fitted activation curve with a large enough effect in the signal ratio, not every such curve was filed as active; the % refers to the signal ratio; also: % of control where 0% means no effect); conditions: HCT-116 p53RE-bla, beta-lactamase FRET ratio, 16 h; activation: active compounds read high
Method in brief: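 Following 16 hours of compound exposure at 37 C, HCT-116 cells bearing the p53RE-bla reporter were loaded with LiveBLAzer B/G FRET substrate for 2 hours at room temperature and fluorescence intensity was recorded.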

[2] = qHTS assay for environmental chemicals that activate the Aryl hydrocarbon Receptor (AhR) signaling pathway (AID 651777); conditions: 1A2-DRE human hepatoma cells, luciferase, 24 h; activation: active compounds read high; also: % of control where 0% means no effect; nearly all actives have a fitted effect of over 15% in size
Method in brief: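 Quantitative HTS in stably transfected human liver-derived cells whose luciferase gene sits downstream of the CYP1A2 promoter and dioxin response element. After 24 hr exposure at 37 C, One-Glo luminescence was measured.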

[3] = target: Peroxisome proliferator-activated receptor alpha (Homo sapiens) (UniProt Q07869); assay: qHTS assay for small molecule agonists of the peroxisome proliferator-activated receptor alpha (PPARalpha) signaling pathway (AID 651778); conditions: PathHunter PPARalpha complementation, chemiluminescence, 6 h; active compounds read high; also: % of control where 0% means no effect
Chain of Peroxisome proliferator-activated receptor alpha (Homo sapiens) (Q07869 whole entry, looked up, the tested form may be a part): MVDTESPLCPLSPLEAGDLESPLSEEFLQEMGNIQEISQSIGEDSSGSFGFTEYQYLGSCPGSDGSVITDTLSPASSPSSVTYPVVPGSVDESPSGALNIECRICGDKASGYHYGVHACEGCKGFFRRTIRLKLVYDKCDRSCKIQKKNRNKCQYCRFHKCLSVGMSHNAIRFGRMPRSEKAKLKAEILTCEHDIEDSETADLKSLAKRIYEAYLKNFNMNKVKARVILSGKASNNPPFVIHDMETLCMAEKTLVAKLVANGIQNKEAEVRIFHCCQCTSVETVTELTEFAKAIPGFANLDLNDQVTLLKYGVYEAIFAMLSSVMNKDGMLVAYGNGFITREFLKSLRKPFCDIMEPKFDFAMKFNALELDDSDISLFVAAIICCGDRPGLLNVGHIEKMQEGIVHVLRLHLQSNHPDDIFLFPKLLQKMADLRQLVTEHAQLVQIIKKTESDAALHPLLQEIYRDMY
Method in brief: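 Enzyme-fragment complementation assay in which ligand-bound PPARalpha translocates and forms an active enzyme that generates chemiluminescence. Cells were plated overnight, exposed to compound for 6 hr at 37 C, and then given detection reagent for 60 min at room temperature.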

[4] = qHTS assay for small molecule agonists of the antioxidant response element (ARE) signaling pathway measured by Nrf2-dependant transcriptional activity (AID 720636; active = well fitted curve in the direction sought with a large enough effect in the repeat runs; an effect the other way counts as inactive or inconclusive; also: % of control where 0% means no effect)
Method in brief: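 Quantitative HTS format in HepG2 cells stably expressing an ARE-luciferase reporter; 16 hr compound treatment at 37 C, luciferase signal detected with ONE-Glo.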

[5] = qHTS assay for small molecule agonists of the antioxidant response element (ARE) signaling pathway measured by Nrf2-dependant transcriptional activity - cell viability counter screen (AID 720653; active = well fitted curve in the direction sought with a large enough effect in the repeat runs; an effect the other way counts as inactive or inconclusive; also: % is scaled to controls: 0 for no effect and ±100 for the full control effect); conditions: ARE-bla HepG2 viability, CellTiter-Glo ATP luminescence, 16 h; max response: active compounds read low
Method in brief: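 ARE-bla HepG2 cells treated with compounds for 16 h at 37C; this counter screen measures viability as intracellular ATP by CellTiter-Glo luminescence after 30 min at room temperature.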

[6] = qHTS Assay for Identifying Gametocytocidal Compounds (AID 743244);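 also: % is scaled to controls: 0 for no effect and ±100 for the full control effect; actives lower the fluorescent signal which means gametocytes are killed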; conditions: P. falciparum 3D7 stage III-V gametocytes, alamarBlue, 72 h; max response: active compounds read low
Method in brief: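 Using 20,000 stage III–V 3D7 gametocytes per well, compounds were incubated 72 h under 37 °C/5% CO2. Viability was then assessed by 24 h alamarBlue reduction, measured fluorometrically at 525/598 nm.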

[7] = qHTS assay for cell viability of HEK293 cells (AID 743288); conditions: ATP luminescence (CellTiter-Glo), 18 h; max response: active compounds read low; also: % is scaled to controls: 0 for no effect and ±100 for the full control effect; nearly all actives have a fitted effect of over 50% in size
Method in brief: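 Steps: plate 2,000 parental HEK293 cells per well; incubate ≥5 h, 37 C; add compounds in DMSO; incubate 18 h, 37 C; add CellTiter-Glo; wait 30 min at room temperature; read luminescence.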

[8] = qHTS assay for cell viability of the p53RE-bla HCT-116 cell line (AID 743292); also: % is scaled to controls: 0 for no effect and ±100 for the full control effect; nearly all actives have a fitted effect of over 55% in size
Method in brief: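 Viability of compound-treated p53RE-bla HCT-116 cells is taken from ATP-dependent luciferase luminescence. Treatment lasts 16 h at 37 C after a 5 h settling period; detection follows 30 min at room temperature.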

[9] = P-glycoprotein substrates identified in KB-8-5-11 adenocarcinoma cell line, qHTS therapeutic library screen (AID 1346987); also: potency is read from the fitted curve at half-maximal effect; nearly all actives have a fitted effect of over 65% in size
Method in brief: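 Compounds are pinned in dose-response onto KB-8-5-11 cells (500 cells/well, colchicine-free medium) and left 72 h at 37 degree C. CellTiter-Glo luminescence then yields AC50 values.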

[10] = Drug repurposing screens with cells derived from glioblastoma tumor samples (AID 1345199); conditions: GBM patient neurospheres viability, ATP luminescence, 48 h; Potency: tumour line A; series mostly up to 45.9 µM; also: % is scaled to controls: 0 for no effect and ±100 for the full control effect; nearly all actives have a fitted effect of over 40% in size
Method in brief: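 Primary testing used CD133+ neurospheres from four GBM patients, seven concentrations, 48 h exposure and ATP-based viability; confirmation added three slower-growing patient lines.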

[11] = target: Nuclear receptor subfamily 1 group I member 2 (Rattus norvegicus) (UniProt Q9R1A7); assay: qHTS assay for small molecule activators of the rat pregnane X receptor (rPXR) signaling pathway (AID 651751; call rule not given here; also: 0% is about no effect); conditions: rPXR reporter cells, luciferase (One-Glo), 24 h
Chain of Nuclear receptor subfamily 1 group I member 2 (Rattus norvegicus) (Q9R1A7 whole entry, looked up): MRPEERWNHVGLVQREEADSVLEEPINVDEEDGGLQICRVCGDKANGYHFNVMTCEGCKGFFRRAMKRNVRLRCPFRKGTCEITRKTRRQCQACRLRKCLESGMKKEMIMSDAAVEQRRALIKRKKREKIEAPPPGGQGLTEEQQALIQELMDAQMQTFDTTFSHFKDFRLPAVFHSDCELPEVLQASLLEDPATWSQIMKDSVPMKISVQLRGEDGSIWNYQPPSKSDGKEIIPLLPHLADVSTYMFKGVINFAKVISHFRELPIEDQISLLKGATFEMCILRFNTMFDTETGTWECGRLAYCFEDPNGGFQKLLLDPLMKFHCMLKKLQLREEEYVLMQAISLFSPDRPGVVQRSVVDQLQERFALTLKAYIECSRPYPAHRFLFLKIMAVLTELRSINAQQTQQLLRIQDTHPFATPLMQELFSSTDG

[12] = qHTS assay for small molecule activators of the human pregnane X receptor (PXR) signaling pathway (AID 720659; call rule not given here; also: 0% is about no effect)
[13] = target: Alpha-galactosidase (Coffea arabica) (UniProt Q42656); assay: Counterscreen for Glucocerebrosidase Inhibitors: qHTS Assay for Coffee Bean alpha-Galactosidase at pH 4.5 (AID 957);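 also: plate controls were enzyme alone for no effect and no enzyme for full effect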
Chain of Alpha-galactosidase (Coffea arabica) (Q42656 whole entry, looked up): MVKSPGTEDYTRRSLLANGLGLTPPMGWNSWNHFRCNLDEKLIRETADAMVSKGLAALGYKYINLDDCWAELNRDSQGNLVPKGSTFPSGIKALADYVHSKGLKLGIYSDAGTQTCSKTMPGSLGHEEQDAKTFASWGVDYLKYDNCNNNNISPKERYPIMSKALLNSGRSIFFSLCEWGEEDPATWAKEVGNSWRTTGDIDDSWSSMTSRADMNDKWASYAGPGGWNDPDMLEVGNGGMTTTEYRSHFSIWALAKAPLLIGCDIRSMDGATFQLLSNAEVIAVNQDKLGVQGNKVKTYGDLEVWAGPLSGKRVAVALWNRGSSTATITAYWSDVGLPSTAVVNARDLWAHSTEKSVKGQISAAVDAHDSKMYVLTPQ
Method in brief: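 Fluorogenic qHTS at pH 4.5 (citrate buffer with Tween-20): 2 nM enzyme, 80 uM 4-MU-alpha-galactoside substrate, compound titrated 0.7 nM to 77 uM, 20 min room temperature. Glycine/NaOH stop; 4-MU read Ex 365/Em 440; Hill-equation AC50 against no-enzyme and enzyme controls.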

[14] = High Content Imaging Cell-Based qHTS for Inhibitors of the mTORC1 Signaling Pathway in MEF (Tsc2-/-, p53-/-) Cells (AID 2666);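 also: percent of cells scored positive for phospho-rpS6 Ser235/236 immunostaining by imaging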
Method in brief: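 MEF Tsc2-/- p53-/- (empty vector), DMEM/10% FBS; cpd 24 h 37 °C; PFA fix, Alexa-488 p-rpS6 S235/236 Ab, Hoechst; imaged; rapamycin-defined inhibition; % positive cells/well.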

[15] = Validation screen for inhibitors of Lassa infection (AID 463096; calls by dose curve; also: % is scaled to controls: 0 for no effect and ±100 for the full control effect)
[16] = target: M-phase phosphoprotein 8 (Homo sapiens) (UniProt Q99549); assay: qHTS Validation Assay for Inhibitors for MPP8 Chromodomain Interactions with Methylated Histone Tails (AID 488949); also: top concentration of the series differs between compounds; % is scaled to controls: 0 for no effect and ±100 for the full control effect; nearly all actives have a fitted effect of over 55% in size
Chain of M-phase phosphoprotein 8 (Homo sapiens) (Q99549 whole entry, looked up): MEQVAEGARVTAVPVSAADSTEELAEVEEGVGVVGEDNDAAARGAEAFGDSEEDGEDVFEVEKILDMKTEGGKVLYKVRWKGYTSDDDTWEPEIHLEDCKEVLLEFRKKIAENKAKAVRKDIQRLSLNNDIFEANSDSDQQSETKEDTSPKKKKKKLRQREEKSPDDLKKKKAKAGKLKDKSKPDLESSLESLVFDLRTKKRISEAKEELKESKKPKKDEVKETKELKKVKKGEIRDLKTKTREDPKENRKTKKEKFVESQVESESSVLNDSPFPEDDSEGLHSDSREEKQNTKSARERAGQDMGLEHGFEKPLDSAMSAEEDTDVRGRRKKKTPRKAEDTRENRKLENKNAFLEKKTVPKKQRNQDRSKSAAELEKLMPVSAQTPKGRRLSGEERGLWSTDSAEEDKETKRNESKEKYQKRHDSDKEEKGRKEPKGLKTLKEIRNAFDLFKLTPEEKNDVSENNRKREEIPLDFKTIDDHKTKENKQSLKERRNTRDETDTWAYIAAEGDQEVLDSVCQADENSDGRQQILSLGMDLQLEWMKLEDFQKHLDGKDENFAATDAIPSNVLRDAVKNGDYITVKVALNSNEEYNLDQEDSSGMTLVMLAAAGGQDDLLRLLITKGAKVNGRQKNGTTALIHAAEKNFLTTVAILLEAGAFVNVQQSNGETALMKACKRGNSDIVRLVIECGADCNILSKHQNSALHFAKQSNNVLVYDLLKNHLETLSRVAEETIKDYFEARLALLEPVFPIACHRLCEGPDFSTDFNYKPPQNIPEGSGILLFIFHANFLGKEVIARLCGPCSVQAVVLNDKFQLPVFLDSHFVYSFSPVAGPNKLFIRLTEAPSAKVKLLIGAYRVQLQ
Method in brief: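 MPP8 (50 nM) was pre-bound to 50 nM biotinylated H3(1-18)K9me3 peptide in PBS pH 7.4 with 0.01% Tween-20. Compounds were then added for 30 min at room temperature, and complex disruption was read by AlphaScreen with streptavidin donor and nickel-chelate acceptor beads.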

[17] = Inducers of the Endoplasmic Reticulum Stress Response (ERSR) in human glioma: Validation (AID 504836); also: 0% is about no effect
Method in brief: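 Stably transfected U87-MG glioma cells carrying a GRP78-based luciferase sensor; 16 h compound incubation. Luminescence end-point read 10 min after Bright-Glo addition at room temperature.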

[18] = target: Ubiquitin carboxyl-terminal hydrolase 1 (Homo sapiens) (UniProt O94782); assay: Inhibitors of USP1/UAF1: Pilot qHTS (AID 504865);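 also: rhodamine fluorescence freed from ubiquitin-rhodamine substrate followed over time; top concentration of the series differs between compounds; % is scaled to controls: 0 for no effect and ±100 for the full control effect; nearly all actives have a fitted effect of over 35% in size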
Chain of Ubiquitin carboxyl-terminal hydrolase 1 (Homo sapiens) (O94782 whole entry, looked up): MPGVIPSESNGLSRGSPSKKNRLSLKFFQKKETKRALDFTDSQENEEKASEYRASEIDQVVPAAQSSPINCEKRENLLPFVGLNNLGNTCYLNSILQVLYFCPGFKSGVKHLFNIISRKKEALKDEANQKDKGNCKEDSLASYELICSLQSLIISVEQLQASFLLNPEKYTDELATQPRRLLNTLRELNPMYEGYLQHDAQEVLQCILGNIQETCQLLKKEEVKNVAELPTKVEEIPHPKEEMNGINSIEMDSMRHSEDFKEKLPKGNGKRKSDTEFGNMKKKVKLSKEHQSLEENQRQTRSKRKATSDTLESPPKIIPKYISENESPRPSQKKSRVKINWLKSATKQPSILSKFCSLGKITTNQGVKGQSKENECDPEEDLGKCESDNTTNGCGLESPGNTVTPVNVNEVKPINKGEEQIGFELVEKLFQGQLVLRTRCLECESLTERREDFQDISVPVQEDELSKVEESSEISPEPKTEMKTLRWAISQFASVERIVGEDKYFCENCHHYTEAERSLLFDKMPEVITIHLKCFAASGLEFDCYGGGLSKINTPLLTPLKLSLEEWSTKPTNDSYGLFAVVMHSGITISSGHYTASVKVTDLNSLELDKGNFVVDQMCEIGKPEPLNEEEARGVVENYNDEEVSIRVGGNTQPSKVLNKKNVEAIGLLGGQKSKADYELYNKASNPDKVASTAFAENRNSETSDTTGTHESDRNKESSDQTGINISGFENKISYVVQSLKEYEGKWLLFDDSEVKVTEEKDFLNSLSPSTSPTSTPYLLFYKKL
Method in brief: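 USP1/UAF1 complex at 1 nM preincubated 15 min at room temperature with compound, then Ub-Rho substrate added at 150 nM final. Fluorescence (480/540 nm) read kinetically in 50 mM HEPES pH 7.8, 0.5 mM EDTA, 1 mM TCEP, 0.1 mg/ml BSA, 0.01% Tween-20.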

[19] = HTS Assay for Allosteric Antagonists of the Human D2 Dopamine Receptor: Hit Validation in HTRF (AID 624455);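 also: stable D1 dopamine receptor cell line scored for blocking the D1 response; % is scaled to controls: 0 for no effect and ±100 for the full control effect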
Method in brief: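 Inhibition of the D1-mediated response was measured by HTRF. Cells used were a line stably expressing the D1 dopamine receptor.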

[20] = target: Arylsulfatase A (Homo sapiens) (UniProt P15289); assay: qHTS screen for enhancers of Arylsulfatase A (ASA1): LOPAC Validation Assay (AID 720538)
Chain of Arylsulfatase A (Homo sapiens) (P15289 whole entry, looked up): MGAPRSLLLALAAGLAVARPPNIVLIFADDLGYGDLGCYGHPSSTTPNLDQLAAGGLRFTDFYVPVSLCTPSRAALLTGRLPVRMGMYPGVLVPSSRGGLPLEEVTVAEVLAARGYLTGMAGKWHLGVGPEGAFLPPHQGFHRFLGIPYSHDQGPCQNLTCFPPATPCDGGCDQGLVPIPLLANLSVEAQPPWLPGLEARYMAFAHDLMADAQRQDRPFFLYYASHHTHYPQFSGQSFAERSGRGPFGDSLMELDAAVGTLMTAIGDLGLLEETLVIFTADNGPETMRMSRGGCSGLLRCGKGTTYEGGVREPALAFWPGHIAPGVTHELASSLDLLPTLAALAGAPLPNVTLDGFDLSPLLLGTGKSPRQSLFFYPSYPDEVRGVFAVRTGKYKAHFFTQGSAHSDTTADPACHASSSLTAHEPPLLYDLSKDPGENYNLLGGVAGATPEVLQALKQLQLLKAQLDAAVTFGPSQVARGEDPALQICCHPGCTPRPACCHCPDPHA
Method in brief: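 SV40-transformed fibroblasts from an MLD patient (ASA-I179S) were treated with compound for 48 h at 37 C. They were then lysed with 0.5 mM pNCS substrate (final) for 14 h at room temperature and stopped with NaOH; signal read by fluorescence (Ex 525/Em 598 nm), with increase denoting enhanced activity.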

[21] = target: Parathyroid hormone/parathyroid hormone-related peptide receptor (Homo sapiens) (UniProt Q03431); assay: qHTS for PTHR1 Agonists: Optimization Screen against the NCGC LOPAC library (AID 1347079);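 also: GloSensor cAMP luminescence in HEK-293 GP2 cells expressing human PTHR1 with IBMX; 0% is about no effect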
Chain of Parathyroid hormone/parathyroid hormone-related peptide receptor (Homo sapiens) (Q03431 whole entry, looked up): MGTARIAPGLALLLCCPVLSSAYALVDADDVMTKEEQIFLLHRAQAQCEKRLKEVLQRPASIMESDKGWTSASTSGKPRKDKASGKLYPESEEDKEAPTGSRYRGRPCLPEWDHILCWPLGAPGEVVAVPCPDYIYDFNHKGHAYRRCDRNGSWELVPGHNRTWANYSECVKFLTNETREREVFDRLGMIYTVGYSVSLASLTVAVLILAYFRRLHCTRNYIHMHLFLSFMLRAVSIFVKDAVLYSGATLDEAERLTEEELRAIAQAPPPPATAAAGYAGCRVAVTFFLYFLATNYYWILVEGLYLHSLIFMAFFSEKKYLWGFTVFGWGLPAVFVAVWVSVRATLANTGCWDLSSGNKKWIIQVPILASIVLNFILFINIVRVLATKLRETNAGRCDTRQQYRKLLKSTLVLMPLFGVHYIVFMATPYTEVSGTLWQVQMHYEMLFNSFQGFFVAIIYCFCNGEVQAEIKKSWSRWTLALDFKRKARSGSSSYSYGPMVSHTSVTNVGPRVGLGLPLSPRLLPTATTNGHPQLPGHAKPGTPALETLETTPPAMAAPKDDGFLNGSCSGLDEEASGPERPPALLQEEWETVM
Method in brief: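 HEK-293 GP2 cells, PTHR1 + GloSensor cAMP; 3000 cells/well, o/n. Luciferin + IBMX 0.5mM each (stock), 1 hr 37C. Cpd titration, 1 hr 37C. Lum after 15 min RT. Ctrl M-PTH(1-15) top 10uM.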

[22] = qHTS for Inhibitors of the Functional Ribonucleoprotein Complex (vRNP) of Lassa (LASV) Arenavirus: LASV Primary Screen - GLuc reporter signal (AID 1347082; calls by dose curve; tested in HEK293 reporter line; also: % is scaled to controls: 0 for no effect and ±100 for the full control effect; nearly all actives have a fitted effect of over 60% in size)
[23] = qHTS for Inhibitors of the Functional Ribonucleoprotein Complex (vRNP) of Lassa (LASV) Arenavirus: Viability assay - alamar blue signal for LASV Primary Screen (AID 1347083; calls by dose curve; tested in HEK293 reporter line; also: % is scaled to controls: 0 for no effect and ±100 for the full control effect; nearly all actives have a fitted effect of over 80% in size)
[24] = qHTS for Inhibitors of the Functional Ribonucleoprotein Complex (vRNP) of Lymphocytic Choriomeningitis Arenaviruses (LCMV): Viability assay - alamar blue signal for LCMV Primary Screen (AID 1347085; calls by dose curve; tested in HEK293 reporter line; also: % is scaled to controls: 0 for no effect and ±100 for the full control effect; nearly all actives have a fitted effect of over 80% in size)
[25] = target: Nucleoprotein (Lymphocytic choriomeningitis virus (strain Armstrong)) (UniProt P09992); assay: qHTS for Inhibitors of the Functional Ribonucleoprotein Complex (vRNP) of Lymphocytic Choriomeningitis Arenaviruses (LCMV): LCMV Primary Screen - GLuc reporter signal (AID 1347086; calls by dose curve; also: % is scaled to controls: 0 for no effect and ±100 for the full control effect; nearly all actives have a fitted effect of over 70% in size)
Chain of Nucleoprotein (Lymphocytic choriomeningitis virus (strain Armstrong)) (P09992 whole entry, looked up): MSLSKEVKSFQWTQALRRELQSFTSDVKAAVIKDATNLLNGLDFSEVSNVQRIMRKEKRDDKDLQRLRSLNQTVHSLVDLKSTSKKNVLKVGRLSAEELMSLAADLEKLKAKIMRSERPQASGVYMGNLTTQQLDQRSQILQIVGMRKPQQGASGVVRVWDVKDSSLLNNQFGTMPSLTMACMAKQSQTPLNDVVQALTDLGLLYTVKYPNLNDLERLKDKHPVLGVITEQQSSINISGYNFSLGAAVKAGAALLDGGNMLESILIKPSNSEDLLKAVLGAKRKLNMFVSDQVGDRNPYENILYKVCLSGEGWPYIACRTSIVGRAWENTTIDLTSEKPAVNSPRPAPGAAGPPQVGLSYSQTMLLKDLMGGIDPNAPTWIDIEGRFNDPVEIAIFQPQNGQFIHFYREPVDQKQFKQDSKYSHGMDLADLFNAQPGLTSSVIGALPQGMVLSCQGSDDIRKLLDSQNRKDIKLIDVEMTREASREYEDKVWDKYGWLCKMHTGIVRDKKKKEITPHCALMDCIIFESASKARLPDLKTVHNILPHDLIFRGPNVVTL

C[C@]12CC[C@H]3[C@@H](CCC4=CC(=O)CC[C@@]43C)[C@@H]1CC[C@H]2O
inactive: activation [1] 0.0688% | activation [2] -2.33% | max response [3] -2.25% | Potency [4] | max response [5] 1.08% | max response [6] -4.18% | max response [7] -7.89% | outcome [8] | Potency [10] | max response [11] 3.9% | outcome [12]
active: Potency [9] 2.59 µM

C1CCc2nnnn2CC1
inactive: outcome [13] | Potency [14] | Potency [15] | Potency [16] | outcome [17] | Potency [18] | outcome [19] | Potency [20] | outcome [21] | Potency [22] | Potency [23] | Potency [24] | Potency [25]
